Experimental data: publication PMC9911399, “Two distinct binding modes provide the RNA-binding protein RbFox with extraordinary sequence specificity”
Where a chain is given by its changes, count along the chain named. Over roughly 16,000 sequences, “ka relative to ugcaugu” has its median near 0.0091; the highest 2% begin near 0.032. Only a selection was taken, and the highest values are over-represented in it overall.

T1: RBFOX1 RRM (Homo sapiens, UniProt Q9NWB1 109-208)
T1 sequence: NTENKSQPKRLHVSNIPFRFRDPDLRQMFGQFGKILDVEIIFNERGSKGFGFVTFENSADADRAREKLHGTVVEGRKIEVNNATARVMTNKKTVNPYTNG

B1: UCUCUCC (DNA:RNA)
RNA: GGGAGACCGGAAUUCAGAUUGUCCUCUCUCCUUAAAUCCCGUCGUAGCCACCA
DNA 1: CAATCTGAATTCCGGTCTCCC
DNA 2: TGGTGGCTACGACGGGATT
B2: GACACAG (DNA:RNA)
RNA: GGGAGACCGGAAUUCAGAUUGUCCGACACAGUUAAAUCCCGUCGUAGCCACCA
DNA 1: CAATCTGAATTCCGGTCTCCC
DNA 2: TGGTGGCTACGACGGGATT
B3: UCUUGGG (DNA:RNA)
RNA: B1 RNA with C28U, U29G, C30G, C31G
DNA 1: CAATCTGAATTCCGGTCTCCC
DNA 2: TGGTGGCTACGACGGGATT
B4: UCCGCCC (DNA:RNA)
RNA: B1 RNA with U27C, C28G, U29C
DNA 1: CAATCTGAATTCCGGTCTCCC
DNA 2: TGGTGGCTACGACGGGATT
B5: CCGCAGG (DNA:RNA)
RNA: B1 RNA with U25C, U27G, U29A, C30G, C31G
DNA 1: CAATCTGAATTCCGGTCTCCC
DNA 2: TGGTGGCTACGACGGGATT
B6: UGCUACU (DNA:RNA)
RNA: B1 RNA with C26G, U27C, C28U, U29A, C31U
DNA 1: CAATCTGAATTCCGGTCTCCC
DNA 2: TGGTGGCTACGACGGGATT
B7: GGCCACG (DNA:RNA)
RNA: B2 RNA with A26G, A28C, C29A, A30C
DNA 1: CAATCTGAATTCCGGTCTCCC
DNA 2: TGGTGGCTACGACGGGATT
B8: GGCACCG (DNA:RNA)
RNA: B2 RNA with A26G, A30C
DNA 1: CAATCTGAATTCCGGTCTCCC
DNA 2: TGGTGGCTACGACGGGATT
B9: CGGCACG (DNA:RNA)
RNA: B1 RNA with U25C, C26G, U27G, U29A, C31G
DNA 1: CAATCTGAATTCCGGTCTCCC
DNA 2: TGGTGGCTACGACGGGATT
B10: UGGGCGC (DNA:RNA)
RNA: B1 RNA with C26G, U27G, C28G, U29C, C30G
DNA 1: CAATCTGAATTCCGGTCTCCC
DNA 2: TGGTGGCTACGACGGGATT
B11: UGGCGCU (DNA:RNA)
RNA: B1 RNA with C26G, U27G, U29G, C31U
DNA 1: CAATCTGAATTCCGGTCTCCC
DNA 2: TGGTGGCTACGACGGGATT
B12: UGGCGGU (DNA:RNA)
RNA: B1 RNA with C26G, U27G, U29G, C30G, C31U
DNA 1: CAATCTGAATTCCGGTCTCCC
DNA 2: TGGTGGCTACGACGGGATT
B13: UGGGCGG (DNA:RNA)
RNA: B2 RNA with G25U, A26G, C27G, A28G, A30G
DNA 1: CAATCTGAATTCCGGTCTCCC
DNA 2: TGGTGGCTACGACGGGATT
B14: CUGGCGG (DNA:RNA)
RNA: B2 RNA with G25C, A26U, C27G, A28G, A30G
DNA 1: CAATCTGAATTCCGGTCTCCC
DNA 2: TGGTGGCTACGACGGGATT
B15: CUGGCGC (DNA:RNA)
RNA: B2 RNA with G25C, A26U, C27G, A28G, A30G, G31C
DNA 1: CAATCTGAATTCCGGTCTCCC
DNA 2: TGGTGGCTACGACGGGATT
B16: CAGCUCC (DNA:RNA)
RNA: B1 RNA with U25C, C26A, U27G
DNA 1: CAATCTGAATTCCGGTCTCCC
DNA 2: TGGTGGCTACGACGGGATT
B17: AGACUGC (DNA:RNA)
RNA: B1 RNA with U25A, C26G, U27A, C30G
DNA 1: CAATCTGAATTCCGGTCTCCC
DNA 2: TGGTGGCTACGACGGGATT
B18: AGGGAGG (DNA:RNA)
RNA: B2 RNA with G25A, A26G, C27G, A28G, C29A, A30G
DNA 1: CAATCTGAATTCCGGTCTCCC
DNA 2: TGGTGGCTACGACGGGATT
B19: AAGUGUC (DNA:RNA)
RNA: B2 RNA with G25A, C27G, A28U, C29G, A30U, G31C
DNA 1: CAATCTGAATTCCGGTCTCCC
DNA 2: TGGTGGCTACGACGGGATT
B20: UGAGCAU (DNA:RNA)
RNA: B2 RNA with G25U, A26G, C27A, A28G, G31U
DNA 1: CAATCTGAATTCCGGTCTCCC
DNA 2: TGGTGGCTACGACGGGATT
B21: UCAUGUU (DNA:RNA)
RNA: B1 RNA with U27A, C28U, U29G, C30U, C31U
DNA 1: CAATCTGAATTCCGGTCTCCC
DNA 2: TGGTGGCTACGACGGGATT
B22: GCUGUUA (DNA:RNA)
RNA: B1 RNA with U25G, C28G, C30U, C31A
DNA 1: CAATCTGAATTCCGGTCTCCC
DNA 2: TGGTGGCTACGACGGGATT
B23: GGCGCCG (DNA:RNA)
RNA: B2 RNA with A26G, A28G, A30C
DNA 1: CAATCTGAATTCCGGTCTCCC
DNA 2: TGGTGGCTACGACGGGATT
B24: GAAUUUG (DNA:RNA)
RNA: B2 RNA with C27A, A28U, C29U, A30U
DNA 1: CAATCTGAATTCCGGTCTCCC
DNA 2: TGGTGGCTACGACGGGATT
B25: GUCGGGA (DNA:RNA)
RNA: B2 RNA with A26U, A28G, C29G, A30G, G31A
DNA 1: CAATCTGAATTCCGGTCTCCC
DNA 2: TGGTGGCTACGACGGGATT
B26: CACCGGA (DNA:RNA)
RNA: B2 RNA with G25C, A28C, C29G, A30G, G31A
DNA 1: CAATCTGAATTCCGGTCTCCC
DNA 2: TGGTGGCTACGACGGGATT
B27: CGGAUUG (DNA:RNA)
RNA: B2 RNA with G25C, A26G, C27G, C29U, A30U
DNA 1: CAATCTGAATTCCGGTCTCCC
DNA 2: TGGTGGCTACGACGGGATT
B28: GGAUAGU (DNA:RNA)
RNA: B2 RNA with A26G, C27A, A28U, C29A, A30G, G31U
DNA 1: CAATCTGAATTCCGGTCTCCC
DNA 2: TGGTGGCTACGACGGGATT
B29: CGGAUAG (DNA:RNA)
RNA: B2 RNA with G25C, A26G, C27G, C29U
DNA 1: CAATCTGAATTCCGGTCTCCC
DNA 2: TGGTGGCTACGACGGGATT
B30: GUCCGGA (DNA:RNA)
RNA: B2 RNA with A26U, A28C, C29G, A30G, G31A
DNA 1: CAATCTGAATTCCGGTCTCCC
DNA 2: TGGTGGCTACGACGGGATT
B31: GGGAUAG (DNA:RNA)
RNA: B2 RNA with A26G, C27G, C29U
DNA 1: CAATCTGAATTCCGGTCTCCC
DNA 2: TGGTGGCTACGACGGGATT
B32: GUCGGAU (DNA:RNA)
RNA: B2 RNA with A26U, A28G, C29G, G31U
DNA 1: CAATCTGAATTCCGGTCTCCC
DNA 2: TGGTGGCTACGACGGGATT
B33: GGAUUUG (DNA:RNA)
RNA: B2 RNA with A26G, C27A, A28U, C29U, A30U
DNA 1: CAATCTGAATTCCGGTCTCCC
DNA 2: TGGTGGCTACGACGGGATT
B34: GGGAUUG (DNA:RNA)
RNA: B2 RNA with A26G, C27G, C29U, A30U
DNA 1: CAATCTGAATTCCGGTCTCCC
DNA 2: TGGTGGCTACGACGGGATT
B35: GGGGGGA (DNA:RNA)
RNA: B2 RNA with A26G, C27G, A28G, C29G, A30G, G31A
DNA 1: CAATCTGAATTCCGGTCTCCC
DNA 2: TGGTGGCTACGACGGGATT

Target: T1, RBFOX1 RRM
Test: EMSA; HiTS-Eq, 1 nM pool, 10 min; buffer printed only for the single-RNA assays: 10 mM Tris pH 7.5, 150 mM NaCl, 3.4 mM EDTA, 0.001% NP-40, 30 C
Details: tags: His6 N-terminal (pET28a); label: 5' 32P
Summary of the method: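 A pool of RNA with 7 randomized nucleotides, 5′-radiolabelled and with DNA-annealed flanks, was equilibrated at 1 nM for 10 min in 50 µL with purified RbFox RRM, wild type or mutant, across increasing protein concentrations. Free RNA was separated by 8% native PAGE, excised, reverse-transcribed, barcoded by PCR and sequenced. Relative association constants were obtained from read-count changes of each RNA species versus the control reaction and normalised to the cognate motif.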

| Binder | binding signal |
| --- | --- |
| B1 | 0.00975 KA relative to UGCAUGU |
| B2 | 0.00906 KA relative to UGCAUGU |
| B3 | 0.00663 KA relative to UGCAUGU |
| B4 | 0.00894 KA relative to UGCAUGU |
| B5 | 0.0108 KA relative to UGCAUGU |
| B6 | 0.0158 KA relative to UGCAUGU |
| B7 | 0.00911 KA relative to UGCAUGU |
| B8 | 0.0143 KA relative to UGCAUGU |
| B9 | 0.0377 KA relative to UGCAUGU |
| B10 | 0.0335 KA relative to UGCAUGU |
| B11 | 0.0198 KA relative to UGCAUGU |
| B12 | 0.0227 KA relative to UGCAUGU |
| B13 | 0.0408 KA relative to UGCAUGU |
| B14 | 0.00866 KA relative to UGCAUGU |
| B15 | 0.02 KA relative to UGCAUGU |
| B16 | 0.00767 KA relative to UGCAUGU |
| B17 | 0.0128 KA relative to UGCAUGU |
| B18 | 0.0245 KA relative to UGCAUGU |

| Binder | binding signal |
| --- | --- |
| B19 | 0.0153 KA relative to UGCAUGU |
| B20 | 0.0172 KA relative to UGCAUGU |
| B21 | 0.0106 KA relative to UGCAUGU |
| B22 | 0.0113 KA relative to UGCAUGU |
| B23 | 0.00841 KA relative to UGCAUGU |
| B24 | 0.0172 KA relative to UGCAUGU |
| B25 | 0.0117 KA relative to UGCAUGU |
| B26 | 0.00389 KA relative to UGCAUGU |
| B27 | 0.0329 KA relative to UGCAUGU |
| B28 | 0.0169 KA relative to UGCAUGU |
| B29 | 0.0228 KA relative to UGCAUGU |
| B30 | 0.00347 KA relative to UGCAUGU |
| B31 | 0.0337 KA relative to UGCAUGU |
| B32 | 0.00831 KA relative to UGCAUGU |
| B33 | 0.034 KA relative to UGCAUGU |
| B34 | 0.0593 KA relative to UGCAUGU |
| B35 | 0.0226 KA relative to UGCAUGU |
